# Source: PubChem (National Center for Advancing Translational Sciences (NCATS))
# AMA1-RON2 inh = AMA1-RON2 (P. falciparum) interaction inhibition; Potency, µM (titrated, usually from 58.2 µM), for inactives: at the highest dose activity change, negative = inhibition, hits mostly inhibitors; AlphaScreen AMA1-biotinylated RON2 peptide binding; hit rate 0.2% among 360,000;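 also: 0% = vehicle wells and -100% = peptide control; nearly all actives have a fitted effect of over 45% in size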
#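 AMA1 (3D7) with his tag at 25 nM final met compounds first, then biotinylated RON2 peptide at 25 nM; detection used donor plus acceptor beads, 10 µg/mL apiece, read by AlphaScreen after 30 min at room temperature.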
# AmpC no deterg = AmpC beta-lactamase inhibition without detergent | P00811 | AmpC nitrocefin hydrolysis, absorbance 480 nm, 0.0001% Triton | Potency, µM (top dose mostly 57.1 µM), inactives show top-dose activity change, negative = inhibition, actives largely listed as inhibitors | hit rate 0.52% among 330,000 | AID 485341;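 also: plate controls were no compound for no effect and no enzyme for full effect; nearly all actives have a fitted effect of over 20% in size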
# Target sequence (P00811 whole entry, looked up): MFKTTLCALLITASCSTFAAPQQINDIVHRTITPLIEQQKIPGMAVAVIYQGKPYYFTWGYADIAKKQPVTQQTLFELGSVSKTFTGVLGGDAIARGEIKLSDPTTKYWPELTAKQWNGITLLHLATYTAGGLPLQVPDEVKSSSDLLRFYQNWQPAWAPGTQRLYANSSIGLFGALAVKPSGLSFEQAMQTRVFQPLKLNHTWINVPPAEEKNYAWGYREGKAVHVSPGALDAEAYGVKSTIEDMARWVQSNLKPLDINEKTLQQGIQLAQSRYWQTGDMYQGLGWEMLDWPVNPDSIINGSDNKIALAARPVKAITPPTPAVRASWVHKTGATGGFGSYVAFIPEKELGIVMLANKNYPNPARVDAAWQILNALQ
#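 AmpC (5.3 nM in the dispensed reagent) in 20 mM phosphate pH 7.0 with 0.01% (detergent screen) or 0.0001% Triton X-100 was preincubated with compounds for 15 min at room temperature. Nitrocefin was then added from an 800 uM solution, and hydrolysis was followed at 480 nm.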
# HCV inhibitor = HCV inhibition | AID 651820 | hit rate 3.4% among 340,000 | Huh7.5.1 HCVcc-Cre infection, luciferase reporter, 44 h | Potency, µM (highest dose often 41.8 µM), without a hit: at the highest dose activity change, negative = inhibition, usual class: inhibitors
#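 HCVcc-Cre virus at an moi near 0.5 was added right after compound to cells cultured 4 h from seeding (1,000 cells/well). Luciferase activity was determined 44 h later, 15 min after substrate addition at RT.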
# Pf growth 96h = P. falciparum growth inhibition at 96 hours | hit rate 6.9% among 320,000 | Potency, µM (doses to about 28.7 µM), inactives show top-dose activity change, negative = inhibition, most hits filed as inhibitors | P. falciparum luciferase reporter growth, 96 h
#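 Compounds incubated with erythrocytes infected by luciferase-expressing P. falciparum (2% hematocrit, 0.05% parasitemia final) for 96 hours, 37 C in 5% CO2. Growth inhibition scored as decreased luciferase luminescence.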
# Pf growth 48h = P. falciparum growth inhibition at 48 hours (one generation); P. falciparum luciferase growth in erythrocytes, 48 h; hit rate 5.9% among 310,000; Potency, µM (titrated, usually from 28.7 µM), inactives show at the top dose activity change, negative = inhibition, hits mostly inhibitors
#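 In quantitative HTS format, infected erythrocytes bearing luciferase-reporter parasites were treated for a single generation at 37 C. Luminescence after adding detection reagent served as the growth measure.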
# AmpC detergent = blocks E. coli AmpC beta-lactamase in detergent assay; P00811; AmpC hydrolysis of nitrocefin, absorbance 480 nm, 0.01% Triton; Potency, µM (titrated, usually from 114 µM), for the others: top-dose activity change, negative = inhibition, hits mostly inhibitors; AID 485294; hit rate 0.041% among 370,000;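 also: 0% = no-compound wells and -100% = no-enzyme wells; nearly all actives have a fitted effect of over 25% in size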
#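 AmpC (5.3 nM in the dispensed reagent) in 20 mM phosphate pH 7.0 with 0.01% (detergent screen) or 0.0001% Triton X-100 was preincubated with compounds for 15 min at room temperature. Nitrocefin was then added from an 800 uM solution, and hydrolysis was followed at 480 nm.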
# Starred values were filed as active, the others as inactive; ? = inconclusive; . = no result given. An excerpt weighted towards active compounds, which were near 11% of everything screened. Calls follow the shape of the dose curve; as a rule, active = well fitted curve in the direction sought with a large enough effect; inconclusive = small, poorly fitted or top-dose-only effect, or another doubt; inactive = no such curve, though single readings can be large; an effect the other way counts as inactive or inconclusive. Unless noted, % is scaled to controls: 0 for no effect and ±100 for the full control effect; potency is read from the fitted curve at half-maximal effect.
SMILES,AMA1-RON2 inh,AmpC no deterg,HCV inhibitor,Pf growth 96h,Pf growth 48h,AmpC detergent
Cc1cccc(-n2c(C)nc3cc(C(=O)NCCC4=CCCCC4)ccc32)c1,.,.,.,.,.,12%
CCOc1ccc(NC(=O)CN(C)C(=O)CC2CCCCC2)cc1OCC,-10%,40%,?,?,?,-5%
CCOC(=O)C1CCN(C(=O)c2ccc3c(c2)NC(=O)/C(=C\c2cccc(C)c2)S3)CC1,10%,44%,11µM*,85%,?,-1%
CCn1c(SCC(=O)Nc2cccc(C)c2)nc2c(c1=O)SC(C)C2 (stereo not drawn),-12%,-3%,?,13µM*,?,3%
CCOC(=O)c1[nH]c2ccccc2c1NC(=O)CC(C)C,0%,-13%,12%,17%,17%,8%
Cc1cc(NC(=O)c2cccc(S(=O)(=O)N(C)C)c2)n(-c2ccccn2)n1,2%,-10%,?,4.7µM*,.,-1%
C#CCN(CC=C)C(=O)c1ccc(OC2CCN(S(=O)(=O)N(C)C)CC2)cc1,3%,25%,?,?,2%,-17%
CN1CCN(C(=O)C2CCC(=O)N(CCc3cccc(F)c3)C2)CC1 (stereo not drawn),7%,31%,13%,9.3µM*,?,1%
CCN(CC)C(=O)c1cccnc1,.,.,.,-16%,-4%,.
CC(C)(C)c1ccc(OCc2ccc(C(=O)N/N=C/c3ccc(O)c(O)c3)cc2)cc1,12%,14µM*,5.6µM*,?,?,-1%
O=C(CSc1nnc(-c2ccc(Br)o2)n1Cc1ccccc1)c1ccccc1F,3%,-17%,-16%,?,9.3µM*,-2%
COc1cc(OC)cc(C(=O)Nc2cccc(NC(=O)c3ccccc3)c2)c1,13%,-49%,10µM*,?,.,-9%
O=S(=O)(NCC1OCCc2ccccc21)c1ccc(S(=O)(=O)N2CCOCC2)cc1 (stereo not drawn),-2%,20%,-5%,103%,-13%,?
C=CCN1C(=O)/C(=C/c2ccc(OC(C)=O)c(OCC)c2[N+](=O)[O-])SC1=S,?,-49%,?,23%,9.3µM*,8%
CCOC(=O)c1sc(NC(=O)CCN2CCN(C)CC2)c(C(=O)OCC)c1C,-14%,20%,14µM*,8%,5%,-2%
CC1=C(C(=O)Nc2ccc(C)cc2C)C(c2sccc2C)n2ncnc2N1 (stereo not drawn),.,.,.,.,.,2%
Cc1cn(C)c(CC(=O)NCc2ccccc2Cl)c1C(=O)O,.,.,.,.,.,-6%
CC(C(=O)Nc1ccc(F)c(Cl)c1)N1Cc2ccccc2C1=O (stereo not drawn),.,.,.,.,.,16%
CC1(C)CC(C)(c2ccc(O)cc2O)N(c2cccc(Cl)c2)C(=S)N1 (stereo not drawn),-4%,-49%,?,?,4.1µM*,?
CCOC(=O)C1=CC[C@@H](c2ccccc2Cl)N(S(=O)(=O)c2ccc(C)cc2)[C@H]1C(=O)OCC,-3%,38%,?,?,13µM*,7%
O=C(Oc1cccc2cccnc12)c1ccco1,0%,-14%,?,1.3µM*,?,-2%
O=C(O)c1ccc(Cn2cnc3sc4c(c3c2=O)CCCC4)cc1,-19%,-28%,11%,2%,8%,4%
CCN(CC)CC(=O)N1c2ccccc2Sc2ccc(Cl)cc21,-9%,3%,?,-19%,?,?
CC(Sc1nnc(-c2ccco2)n1C)C(=O)Nc1nccs1 (stereo not drawn),-3%,-18%,20%,5.2µM*,?,-5%
CCOC(=O)[C@@H]1[C@H]2COc3cc(OC)ccc3[C@H]2N2C(=O)N(c3cccc(Cl)c3)C(=O)[C@@]12C,1%,3%,?,?,10µM*,-18%
SMILES,AMA1-RON2 inh,AmpC no deterg,HCV inhibitor,Pf growth 96h,Pf growth 48h,AmpC detergent
Clc1ccc(-c2nnc(Sc3nc4ccccc4o3)c3ccccc23)cc1,-4%,-4%,-28%,8%,37%,-9%
COCCn1c(SCc2ccc(F)cc2)nc2c1c(=O)[nH]c(=O)n2C,-5%,-13%,9%,13µM*,-13%,-9%
CNC1C(O)C(OC2C(N)CC(N)C(OC3OC(CN)=CCC3N)C2O)OCC1(C)O (stereo not drawn),.,.,.,-16%,-5%,.
c1coc(C2Nc3ccccc3-c3nc4ccccc4n32)c1 (stereo not drawn),56%,35µM*,13µM*,23%,72%,-11%
Cc1ccc(Cc2c(C)nc3nc(SCC(=O)NC(C)c4ccccc4)nn3c2C)cc1 (stereo not drawn),.,.,.,.,.,-6%
CCC(=O)N1CCc2cc(CNS(=O)(=O)c3ccc(Cl)s3)ccc21,.,.,.,.,.,17%
Cc1cccc(N(CC(=O)Nc2ccccc2C(F)(F)F)S(=O)(=O)c2ccccc2)c1C,.,.,.,.,.,-12%
Cc1ccc(Nc2ncnc3c2nc2n3CCCC2)c(Br)c1,.,.,.,.,.,-4%
CCOc1ccc(C(=O)N/N=C(\c2ccccc2)c2ccccn2)cc1,-4%,-16%,10µM*,12µM*,13µM*,1%
O=C(Nc1ccccc1C(=O)NC1CCCCC1)c1ccccc1,-6%,-26%,-28%,6.6µM*,?,7%
CC(=Nc1ccccc1O)c1sc2ccccc2c1O,65%,7.1µM*,?,15µM*,?,-5%
Cc1c(N=C2N=C(NC(=O)NC(C)(C)C)c3ccccc32)c(=O)n(-c2ccccc2)n1C,-4%,-20%,-12%,?,13µM*,3%
Cc1cccc(CCNS(=O)(=O)c2cc3c(cc2C)NC(=O)CO3)c1,25%,-18%,-25%,9.3µM*,17%,-11%
CCCC12C(=O)C(C)(C(c3ccccc3)=C1c1ccccc1)C1C(=O)N(c3ccc(C)cc3)C(=O)C12 (stereo not drawn),-22%,-20%,4.5µM*,3.3µM*,2.6µM*,2%
O=C(NC12CC3CC(CC(C3)C1)C2)N1CCC(n2nnc3ccccc32)CC1,5%,-17%,0%,9.3µM*,?,?
CCc1ccc(NCc2cc3ccc(OC)cc3n(CC(=O)Nc3cccc(Cl)c3C)c2=O)cc1,.,.,.,.,.,14%
CCOCCCNC(=O)C(NC(=O)C1CCC(C)CC1)C(C)C (stereo not drawn),.,.,.,.,.,2%
